# Source: PubChem BioAssay (Broad Institute)
# Wnt bcat act – Wnt/beta-catenin pathway activators, primary screen, cell-based, plate reader, single point. Wnt/beta-catenin reporter cell assay, activator. activation, % at 9.35 µM. 1.2% of 300,000 active. AID 743398, 2014; in the data active = activation above about 30%, passing the limit was not always enough; inconclusive = no clear call, values can overlap the other calls;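 also: 0% = neutral control wells and 100% = positive control wells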
# rRNA inh HTS – reduced GFP signal of wild-type E. coli, primary screen, bacterial rRNA inhibitor project, GFP/RFP fluorescence, OD600, single point. 1.6% of 350,000 active. GFP signal change (wild-type ribosome), % (no concentration beside the values). AID 720706, 2013. E. coli WT GFP vs humanized-ribosome RFP mutants, 24 h; active compounds read low; DMSO median 0, no signal -100;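 active = significant combined selectivity score with lowered wild-type GFP, culture density cut under 30%, mutant RFP and density less affected; inactive = any of these conditions unmet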
# esBAF inh – Bmi1 luciferase reporter increase in mESCs, primary screen, esBAF inhibitor project, mouse ES cells, Bmi1 luciferase knock-in, single point; 24 h; 100% = twice the neutral-well signal; reporter increase, % at 12.5 µM; 2% of 350,000 active; AID 602393, 2012; in the data active = activation above about 40%; inconclusive = no clear call, values can overlap the other calls;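 also: 0% = median of the plate's neutral control wells and 100% = double that signal; a rise in the Bmi1 reporter signal indicates esBAF inhibition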
# MITF act – activators of MITF-driven TRPM1 promoter reporter, primary screen, cell-based, SK-MEL-5, luciferase, single point. 0.75% of 300,000 active. activation, % at 12.5 µM. SK-MEL-5 TRPM1-promoter luciferase, 24 h; % of positive control, neutral wells = 0;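 active = mean activation of at least 80% with every replicate also reaching 80%; inconclusive = mean reaches 80% but some replicate falls short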;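 also: 0% = neutral control wells and 100% = parthenolide positive control wells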
# MLL AF4-AF9 inh – inhibitors of AF4 peptide binding to AF9, primary screen, biochemical, AlphaScreen, biotin-AF4 peptide, FLAG-AF9, single point; Protein AF-9 (Homo sapiens), P42568; 0.47% of 350,000 active; inhibition, % at 10 µM;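 active = every replicate reaching a set inhibition limit, whatever the replicate mean, cut at about 25% in these data; inconclusive = mean inhibition reaches that limit but some replicates miss it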;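 also: 0% = plate neutral control median and 100% = total signal loss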
# Target sequence (P42568 whole entry, looked up): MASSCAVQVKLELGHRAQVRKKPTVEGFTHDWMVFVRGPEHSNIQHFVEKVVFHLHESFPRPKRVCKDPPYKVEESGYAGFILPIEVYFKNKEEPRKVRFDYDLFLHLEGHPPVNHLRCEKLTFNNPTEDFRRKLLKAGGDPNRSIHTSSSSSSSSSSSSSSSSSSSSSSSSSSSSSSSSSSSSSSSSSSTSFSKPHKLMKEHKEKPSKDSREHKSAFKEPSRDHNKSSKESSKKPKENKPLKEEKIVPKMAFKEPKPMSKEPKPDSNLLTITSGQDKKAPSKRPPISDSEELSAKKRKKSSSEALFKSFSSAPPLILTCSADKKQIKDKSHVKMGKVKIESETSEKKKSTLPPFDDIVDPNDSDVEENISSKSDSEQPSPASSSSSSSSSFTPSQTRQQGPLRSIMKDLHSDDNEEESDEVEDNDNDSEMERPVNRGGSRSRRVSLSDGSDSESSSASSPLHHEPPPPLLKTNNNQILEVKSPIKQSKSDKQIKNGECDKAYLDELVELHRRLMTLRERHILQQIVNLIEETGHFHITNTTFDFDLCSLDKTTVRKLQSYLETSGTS
# * = called active by the depositor; ? = inconclusive; · = no result given. Rows were chosen to be rich in hits. Some 3.7% of all compounds tested hit in one or more screens of this group.
SMILES,Wnt bcat act,rRNA inh HTS,esBAF inh,MITF act,MLL AF4-AF9 inh
CCCc1cc2c(=O)c(-c3ccc4c(c3)OCCO4)coc2cc1OC(=O)c1ccco1,·,·,81*,84*,·
Cc1cnc(NC(=O)Cc2ccc(S(=O)(=O)N3CCOCC3)s2)s1,-3,17,·,19,6
CC(C)CNC(=S)N1CCC(C(=O)c2ccc(Cl)cc2)CC1,·,·,-1,·,-2
CCC1(CC)NC(=O)N(CC(=O)Nc2ccc(OCc3ccccc3)cc2)C1=O,4,1,15,14,0
COc1cc(/C=N/OCC(=O)Nc2cc(C)cc(C)c2)ccc1OCc1ccc(Cl)cc1,?,7,·,75,4
CC(=O)c1ccc(OC(C)C(=O)Nc2cccc(S(=O)(=O)NCc3ccco3)c2)cc1 (stereo not given),-4,-1,1,-13,1
CCOc1ccccc1N1CCN(C(=O)CCCc2nc3ccccc3s2)CC1,0,-30*,·,19,2
Cc1ccc2nc(SCc3nc4ccccc4c(=O)[nH]3)[nH]c2c1,11,-8,51*,35,-6
CCN(CC)c1ccc(/C=C2\SC(N)=NC2=O)cc1,0,-1,49*,32,-2
COC(=O)CC1C(=O)NCCN1C(=S)NC(=O)c1sc2ccccc2c1Cl (stereo not given),-2,-10,·,-6,-3
Cc1cc(C)n2nc(C(=O)OCC(=O)N(Cc3ccccc3)C(C)C)nc2n1,3,0,-5,0,-6
CC(C)C(=O)Nc1sc2c(c1C#N)CCCCC2,14,·,50*,·,·
CCN(C(=O)c1ccco1)c1nc(-c2ccc(OC)cc2)cs1,21,-17,81*,·,-1
Cc1cc(C(=O)COC(=O)c2ccc(Cl)c(S(N)(=O)=O)c2)c(C)n1C1CC1,45*,-12,78*,97*,11
Cn1c(C(=O)N2CCc3ccccc3C2)cc2oc3ccccc3c21,3,·,55*,61,·
CCn1c(NC(=S)Nc2ccccc2)nc2ccccc21,33*,·,1,·,·
COc1ccc(/C=N/Nc2ccc([N+](=O)[O-])cc2)cc1O,33*,-10,81*,104*,0
Cc1cc(C)cc(-n2nnc(C(=O)NCc3ccc4c(c3)OCO4)c2N)c1,-2,·,-5,-9,·
CN(CC(=O)Nc1ccc(Cl)c(Cl)c1)C(=O)CNC(=O)C1CCCCC1,-3,17,0,7,-2
CC(=O)c1sc(N/N=C\c2cccc(Br)c2)nc1C,1,-7,?,24,-78
COc1ccccc1-c1cc2nc(NCCOc3ccccc3)ccn2n1,0,-2,4,·,-3
Cc1c(C(=O)Oc2cccc3cccnc23)oc2ccccc12,9,6,-10,-28,-6
CC(C)C[C@H]1CNC(=O)C(=O)N1C[C@@H]1CCCN1C[C@H](Cc1ccc(O)cc1)N1C[C@H](Cc2ccccc2)N(CC2CCCCC2)C(=O)C1=O,-4,-29*,·,·,2
COc1ccccc1CNC(=O)CSc1ccc(-c2cccs2)nn1,0,-25*,·,-15,-3
CN1CCN(CC(=O)NN2CC(=O)N(c3ccc(F)cc3)CC2=O)CC1,3,8,·,-5,4
SMILES,Wnt bcat act,rRNA inh HTS,esBAF inh,MITF act,MLL AF4-AF9 inh
COC(=O)c1cc(C(=O)OCC(=O)N2CCCCC2)cc([N+](=O)[O-])c1,3,-6,1,6,0
O=C(NOCc1ccccc1)c1ccc([N+](=O)[O-])cc1,38*,16,5,31,-7
CCOc1ccc(NCc2cc3cc(OC)ccc3[nH]c2=O)cc1,6,-3,·,-7,8
O=C(Nc1ccccc1)N1CCc2ccccc2C1,54*,·,44*,32,·
NCCCC[C@@H]1NC(=O)c2cc([N+](=O)[O-])cc(F)c2NCCCC[C@@H](C(N)=O)NC(=O)[C@H](CCC(N)=O)NC1=O,1,11,2,0,27*
O=C(C1CCOCC1)N1C[C@@H]2[C@H](c3ccccc31)[C@@H](CO)N2C(=O)Cc1ccccn1,·,2,4,·,·
COc1cccc(NC(=O)c2ccc3c(c2)CCCC3)c1,0,-14,27,46,-1
CCOC(=O)c1oc2cccc(O)c2c1C,·,·,48*,·,·
O=C1/C(=C/c2ccco2)CCc2ccccc21,24,5,·,22,-3
Fc1cc(Br)ccc1NC(=S)NCCc1ccccc1,-2,-50*,·,58,0
C#CCOCCOCCOCCNc1nc(N2CCN(C(=O)[C@H](CCCCN)n3cc(CN)nn3)CC2)nc(N2CCN(C(=O)[C@H](CCC(=O)O)n3cc([C@@H](N)CCCCN)nn3)CC2)n1,2,11,-6,10,74*
O=c1oc(=S)oc2c1[C@H](c1ccc(Cl)cc1)O[C@H](C1CC1)C2,-2,-43*,·,·,3
O=c1cc(-c2ccccc2)[nH]c2cc(Cl)ccc12,-13,12,-6,-9,-3
CN1CCN(C(=O)c2ccccc2-c2nc(-c3ccccc3)no2)CC1,-1,·,48*,5,·
C[C@@H]1CN([C@H](C)CO)C(=O)c2cc(NC(=O)NC3CCCCC3)ccc2O[C@@H](C)CCCCO[C@H]1CN(C)C(=O)c1ccccc1,·,-4,-1,·,3
Oc1cc2ccccc2cc1-c1n[nH]c(=S)n1Cc1ccco1,0,-54,·,3,-5
Cc1sc2nc3ccc(N4CCCC4)nn3c(=O)c2c1C,5,11,52*,31,1
N#Cc1ccc(CSc2nnc(Nc3ccccc3)s2)cc1,-6,·,-3,12,·
Cc1onc(-c2ccccc2)c1C(=O)Nc1ccc(Cl)cn1,-2,-15,-4,-5,-1
c1ccc2sc(-c3ccncc3)nc2c1,42*,3,·,70,-3
CCOc1cccc2sc(N(CCCN(C)C)C(=O)c3ccc(S(=O)(=O)N4CCCCCC4)cc3)nc12,-4,-24*,-7,-13,3
Cc1ccc(OCC(=O)N(C)CC(=O)Nc2ccccc2Cl)c([N+](=O)[O-])n1,-5,12,-7,-1,1
COC(=O)c1sccc1NC(=O)CSc1cccc(Cl)c1Cl,·,·,·,-4,·
CCOC(=O)N1CCN(C(=O)c2cccc(S(=O)(=O)Nc3ccc(OC)cc3)c2)CC1,2,7,·,-6,3
CN(C)S(=O)(=O)Oc1cccc(C(=O)Nc2cccc(Cl)c2)c1,31*,·,44*,·,·
C[C@@H]1CN([C@@H](C)CO)C(=O)Cc2cc(NC(=O)CCC(F)(F)F)ccc2O[C@H]1CN(C)C,·,4,-2,·,-3
Cc1ccc2c(c1)sc[n+]2Cc1ccccc1,28,21,54*,69,-26
COc1ccc(-c2csc(N(CC(C)C)C(=O)c3ccco3)n2)cc1,2,0,10,2,1
